# Assay outcomes deposited in PubChem by National Center for Advancing Translational Sciences (NCATS).
# Most compounds without a hit are left out; they make up all but 13% or so of the library.
# FMDV antiviral: High Throughput Screening for Foot and Mouth Disease Virus Antivirals; Potency, µM (top dose mostly 57.9 µM), without a hit: at the top dose activity change, negative = inhibition, usual class: inhibitors; hit rate 1.2% among 410,000; FMDV antiviral cell-based qHTS; calls by dose curve; tested in HEK293T cells; further: read-out not given here; potency means the concentration at half of the fitted maximal effect; on the % scale 0 is the no-effect control and ±100 the full control effect; nearly all actives have a fitted effect of over 45% in size
# Marburg entry inh: qHTS for inhibitors of binding or entry into cells for Marburg Virus. Marburg virus pseudotyped entry inhibition, cell reporter. Potency, µM (series often up to 37.8 µM), for inactives: at the top dose activity change, negative = inhibition, usual class: inhibitors. hit rate 1.8% among 300,000. AID 540276, 2011; calls by dose curve; tested in HEK293 cells; further: potency means the concentration at half of the fitted maximal effect; on the % scale 0 is the no-effect control and ±100 the full control effect
# Lassa entry inh: qHTS for Inhibitors of binding or entry into cells for Lassa Virus; Lassa virus pseudotype entry inhibition, cell reporter; Potency, µM (titrated, usually from 37.9 µM), for the others: top-dose activity change, negative = inhibition, hits mostly inhibitors; hit rate 1.2% among 300,000; calls by dose curve; tested in HEK293 cells; further: potency means the concentration at half of the fitted maximal effect; on the % scale 0 is the no-effect control and ±100 the full control effect; nearly all actives have a fitted effect of over 50% in size
# HCV inhibitor: qHTS Assay for Inhibitors of Hepatitis C Virus (HCV); Potency, µM (titrated, usually from 41.8 µM), for inactives: top-dose activity change, negative = inhibition, usual class: inhibitors; Huh7.5.1 HCVcc-Cre infection, luciferase reporter, 44 h; AID 651820, 2012; hit rate 3.4% among 340,000; active means well fitted inhibition curve with a large enough effect; inconclusive means small, poorly fitted or top-dose-only effect, or another doubt; inactive means no such curve, though single readings can be large or run the other way; further: potency means the concentration at half of the fitted maximal effect; on the % scale 0 is the no-effect control and ±100 the full control effect
#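 Luciferase read-out (15 sec integration) after a 15 min room-temperature substrate step quantifies HCVcc-Cre infection. Cells, 1,000 per well, had compound added 4 h post-plating, then virus at ~0.5 moi, and were cultured 44 h.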
# CHX counter: Cycloheximide Counterscreen for Small Molecule Inhibitors of Shiga Toxin | cell reporter, cycloheximide protein synthesis inhibition counterscreen | max response, % | AID 2314, 2010 | hit rate 12% among 300,000; in the data active means max response mostly above about 13%, no sharp cut-off; inactive means mostly below about 14%; further: read at 38.3 µM for the half of the compounds with a filed dose; 0% is about no effect
# Shiga toxin inh: A qHTS for Small Molecule Inhibitors of Shiga Toxin. AID 2315, 2010. hit rate 9.2% among 290,000. Vero cells, Shiga toxin protein synthesis inhibition reporter. inhibition, % at 38.7 µM; in the data active means inhibition mostly above about 28%, no sharp cut-off; inactive means mostly below about 43%; further: 0% is about no effect
# An asterisk follows results filed as active; i = inactive; ? = inconclusive; . = no result given; [ ] = another dose, or the depositor's remark.
SMILES,FMDV antiviral,Marburg entry inh,Lassa entry inh,HCV inhibitor,CHX counter,Shiga toxin inh
CCOC(=O)Cn1cc(/C=N/NC(=O)c2cc3ccccc3o2)c2ccccc21,-14%,15%,?,5%,26*,58
COc1ccc(C(=O)Nc2ccccc2C(=O)N/N=C/c2ccncc2)cc1OC,14µM*,?,?,0%,13,13
Cc1ccc(-c2nn3c(C)nnc3s2)cc1NCc1c(F)cccc1Cl,.,9.2µM*,?,?,-3,-9
O=[N+]([O-])c1ccc(C2CN=C(Nc3ccccc3)S2)cc1 (stereo unspecified),0%,0%[46.1 µM],-1%[46.1 µM],?,57*,77*
O=C(Cc1ccc(NS(=O)(=O)c2ccc(Cl)c(Cl)c2)cc1)NCCN1CCOCC1,-7%,1%,-26%,31%,.,.
CCOc1ccc(-n2nc3cc(C)c(NC(=O)CC)cc3n2)cc1,-5%,19%[46.1 µM],-13%[46.1 µM],.,.,.
CCOC(=O)NC1(Nc2cccc(Cl)c2)Oc2ccccc2O1,10%,?,?,?,12,-3
O=C(Nc1cccc(F)c1)C1CCCCC1,8%,.,.,?,.,.
COc1ccc(C)c2sc(NC(=O)C3CC3)nc12,8%,.,.,-16%,8,7
Cc1nnc(SCC(=O)Nc2ccccc2N2CCOCC2)s1,-13%,?,2%,-3%,-2,9
Cc1cccc(-c2nc(C(N)=O)c3c(n2)n(-c2ccc4c(c2)OCO4)c(=O)n3C)c1,-6%,?,-23%[46.1 µM],.,.,.
N#C/C(=C\c1ccccc1OCc1ccc(C(=O)O)cc1)C(=O)Nc1ccc(O)cc1,-28%,?,8%,-18%,11,9
Cc1ccc(N2C(=O)CS(=O)(=O)CC2=O)cc1,7%,?,22%[46.1 µM],6%,-7,15
O=C(O)CC(NNC(=O)c1ccccc1)C(=O)Nc1ccc([N+](=O)[O-])cc1 (stereo unspecified),8%,.,.,11%,37*,67*
CCN(CC)S(=O)(=O)c1cccc(-c2nn(-c3ccccc3)cc2/C=C(\C#N)C(=O)NCc2ccco2)c1,-1%,8%,-8%,-1%,-4,20
O=C(N/N=C/c1ccccn1)c1ccc(Br)o1,48%,-25%,-13%,5%,19*,44*
CCN(CC)CCc1c(C)[nH]c(C(=O)OCc2ccccc2)c1C,7%,26µM*,-9%,?,-2,-24
CC(C)Cc1csc(NC(=O)c2ccc(F)cc2)c1C(=O)O,-8%,?,?,10%,40*,56*
Cn1nnnc1SCCNCc1ccc(OCc2ccccc2Cl)cc1,0%,?,-3%[46.1 µM],.,.,.
N#Cc1c(NC(=S)NC(=O)c2ccccc2)sc2c1CCC2,11%,?,21%,-1%,32*,37
O=C(N/N=C/c1ccco1)c1[nH]ncc1Br,.,.,.,.,43*,120*
Nc1ncnc2occ(-c3ccc(NC(=O)Nc4cc(C(F)(F)F)ccc4F)cc3)c12,.,.,16µM*,.,.,.
Cc1ccc(C(=O)NC(=S)Nc2ccc(S(=O)(=O)N3CCN(C)CC3)cc2)cc1,-4%,?,-15%,?,26*,18
COc1cc(OC)c2c(-c3cccc(-c4cccc(C)c4)c3)cc(=O)oc2c1,?,.,.,4.5µM*,5,i
CCN(CC)c1ccc(S(=O)(=O)N2CCOCC2)cc1NS(C)(=O)=O,7%,?,12%[46.1 µM],1%,-1,-5
SMILES,FMDV antiviral,Marburg entry inh,Lassa entry inh,HCV inhibitor,CHX counter,Shiga toxin inh
Cc1cccc(C)c1OCC(=O)Nc1ccc2c(c1)OCCO2,10%,.,.,-25%,26,82*
COc1cccc(/C=C/C(=O)OCC(=O)NCCNC(=O)COC(=O)/C=C/c2cccc(OC)c2)c1,-6%,?,-2%,8%,.,.
O=C1c2ccccc2NC(c2cccc([N+](=O)[O-])c2)N1CCc1ccccc1 (stereo unspecified),0%,?,?,-8%,44*,74*
NC(=O)c1cc[n+](CC(=O)c2ccc(NC(=O)c3ccccc3)cc2)cc1,0%,.,.,4%,13,8
Cc1cc(C)n(C(=O)CNC(=O)c2ccccc2F)n1,22%,.,.,26%,17,-2
OC[C@@H]1CC[C@@H](Cc2ccc(-c3ccccc3)cc2)O1,8%,.,.,?,.,.
